Reference: PubChem BioAssay (NCATS)
Records with an inconclusive call do not appear. The source made the active and inactive calls. Calls come from the whole dose curve; as a rule, active = well fitted inhibition curve with a large enough effect; inconclusive = small, poorly fitted or top-dose-only effect; inactive = flat fitted curve, though single readings scatter.

Test system: CRL-7250
Assay: qHTS assay to identify novel small-molecules to repurpose for Merkel cell carcinoma treatment (AID 1296009); note: nearly all actives have a fitted effect of over 60% in size
Conditions: MCC and control cell lines, CellTiter-Glo viability, 72 h; series mostly up to 92 µM; activity change, negative = cytotoxicity: at the top concentration
Method in brief: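 Cells exposed to NPC (8-point) and MIPE (11-point) compound dilutions for 72 hr at 37 degree celsius; viability read by CellTiter-Glo luminescence, normalized to no-cell and DMSO in-plate controls.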

SMILES | outcome
CC(C)/C=C1/NC(=O)C(C(C)C)n2c1nc1c(O)cccc1c2=O (stereo not drawn) | inactive
C=C1CC23CC1CCC2C12OC(=O)C(C)(CCC1O)C2C3C(=O)O (stereo not drawn) | inactive
CCC1OC(=O)C(C)CC(C)C(=O)/C(C)=C/C(C)C(=O)/C=C/C1(C)O (stereo not drawn) | inactive
CC1CCC2C(C)(C)C(O)CCC2(C)C12Cc1c(O)cc3c(c1O2)CN(C(CCCN=C(N)N)C(=O)O)C3=O (stereo not drawn) | inactive [at 17.4 µM]
C=C1[C@H]2[C@H](O[C@@H]3O[C@H](COC(=O)/C=C/c4cc(OC)c(O)c(OC)c4)[C@@H](O)[C@H](O)[C@H]3O)OC=C(C(=O)O)[C@H]2C[C@@H]1O | inactive [at 17.4 µM]
NCc1c[nH]c(=S)n1[C@@H]1CCc2c(F)cc(F)cc2C1 | inactive
CCC(C)C(=O)O[C@@H]1[C@@H](O)[C@@H](O[C@H]2O[C@H](CO)[C@@H](O)[C@H](O)[C@H]2O)O[C@H](CO)[C@H]1O (stereo partly drawn) | inactive [at 17.4 µM]
C/C=C(\C)C(=O)OCC1OC(OC2OC(CO)C(O)C(O)C2O)C(O)C(O)C1O (stereo not drawn) | inactive [at 17.4 µM]
CC(=O)[C@@H]1CC[C@]2(C(=O)O)CC[C@]3(C)C(CCC4[C@@]5(C)CC[C@H](O)C(C)(C)C5CC[C@]43C)C12 (stereo partly drawn) | inactive [at 17.4 µM]
CC(C)(O)C1CCC(C)(C2CCC3(C)C4CCC5C(C)(C(=O)OC6OC(CO)C(O)C(O)C6O)C(O)CC(O)C56CC46CCC23C)O1 (stereo not drawn) | inactive [at 17.4 µM]
CCc1nn(CCO)c(CC)c1Oc1cc(C#N)cc(C#N)c1 | inactive
CC12CCC(=O)C=C1C(O)CC1C2C(O)CC2(C)C1CC[C@]2(O)C(=O)CO (stereo partly drawn) | inactive [at 9.27 µM]
CC(C)(O)C1CCC2(C)C3C(O)C4C(C13)C42CO (stereo not drawn) | inactive
